Shown are actives, neighbours in structure and some others; about 1.8% of the full set was active somewhere.
HDAC3 inh: blocks human histone deacetylase 3 | O15379 | recombinant HDAC3, fluorogenic peptide/trypsin coupled, fluorescence | inhibition, % at 8.3 µM | hit rate 0.15% among 320,000 | AID 2718; in the data active = inhibition above about 26%, passing the limit was not always enough; inconclusive = no clear call, values can overlap the other calls
H9c2 protect: protects H9c2 cardiomyocytes from peroxide injury; H2O2 injury protection, ATPLite, 2 h; hit rate 0.63% among 360,000; protection from H2O2 cell death, % at 20 µM;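 active = compounds giving at least 50% protection of heart cells from peroxide-induced death in the single-dose screen, raw or plate-pattern-corrected value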
Neddylation inh: cullin neddylation inhibition. TR-FRET cullin neddylation, biochemical. inhibition, % at 25 µM. hit rate 0.58% among 360,000. AID 651699; in the data active = inhibition above about 36%
GRK2 inh: blocks RNA aptamer binding to human GRK2 | P25098 | bead flow cytometry, FAM-aptamer displacement from GRK2 | inhibition of aptamer binding, % at 10 µM | hit rate 0.59% among 330,000 | AID 488847;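 active = inhibition of aptamer binding above 40%, roughly 3 SD of noise, on plates passing a quality check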;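 note: median bead fluorescence of bound FAM aptamer so fluorescent compounds give negative values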
Large screens that a line does not name were inactive.

COc1cccc(-c2cc3nc(C)c(C)c(N4CCN(C(=O)c5ccoc5)CC4)n3n2)c1	H9c2 protect 56 (not shown: HDAC3 inh, Neddylation inh, GRK2 inh)
CCn1c(=O)c2c(nc3n2CCCN3CCc2ccc(OC)c(OC)c2)n(C)c1=O	none
Cc1ccc(S(=O)(=O)NC(C(=O)O)c2ccccc2)cc1 (stereo not drawn)	none
COc1cc(NC(=O)N2c3ccccc3Sc3ccccc32)c(C(=O)O)cc1OC	HDAC3 inh inconclusive, Neddylation inh 42
O=C(OCC(=O)N1CCCCCC1)c1n[nH]c(=O)c2ccccc12	H9c2 protect 51
CC(=O)c1c(C)[nH]c(C(=O)COC(=O)COc2ccccc2)c1C	none
CCc1ccc(OCC(=O)N/N=C/c2cc([N+](=O)[O-])ccc2N2CCCCCC2)cc1	none
COc1cccc(-c2nc3n(n2)C(c2ccc4c(c2)OCO4)C(C(N)=O)=C(C)N3)c1 (stereo not drawn)	HDAC3 inh 56
CCOC(=O)C1CCCN(S(=O)(=O)CCNC(=O)c2cccc(OC)c2)C1 (stereo not drawn)	none
O=c1[nH]c2ccc(S(=O)(=O)N3CCN(C4CCCCC4)CC3)cc2[nH]c1=O	Neddylation inh 40
O=C(CCc1nc2ccccc2c(=O)[nH]1)NCC(=O)Nc1ccc(F)c(F)c1	H9c2 protect 59
COc1cc2c(C#CCCCO)c(-c3ccsc3)oc(=O)c2cc1OC	H9c2 protect 68
Cc1cccc(OCCSc2nc3c([nH]2)c(=N)ncn3Cc2ccccc2)c1	none
CC(C)C(=O)N1CCN(c2ccc(NC(=O)COc3ccccc3[N+](=O)[O-])cc2)CC1	H9c2 protect 72
CCc1nc2ccccc2c(C(=O)OCc2nc3ccccc3c(=O)[nH]2)c1C	H9c2 protect 56
COc1ccc(NC(=O)CCS(=O)(=O)c2ccccc2)c(OC)c1	none
NC(=S)N=Nc1c(O)n(Cc2ccccc2)c2ccccc12	none
CCNC(=O)C1CCCN(C(=O)c2cc(OC)c(OC)c(OC)c2)CC1 (stereo not drawn)	none (no result: HDAC3 inh, GRK2 inh)
COc1ccccc1NS(=O)(=O)c1ccc(C(=O)Nc2ncccc2O)cc1	HDAC3 inh 79
COC(=O)C1=C(C)NC(C)=C(C(=O)OC)C1c1ccc(-c2cccc([N+](=O)[O-])c2)o1	HDAC3 inh 35
Cc1nc(-c2ccc(O)c(O)c2)cs1	H9c2 protect 61
Cc1cc(OC(=O)c2ccc(C)c(C)c2)c([N+](=O)[O-])c(=O)[nH]1	none
CCc1nc2ccc(C(=O)N3CCN(c4ccccc4)CC3)cn2c1N(C)CCC(C)C	none (no result: HDAC3 inh, GRK2 inh)
CCOC(=O)c1[nH]cnc1N=Nc1c(O)ccc2ccccc12	H9c2 protect 65
O=C(COc1ccc(Cl)cc1)NCc1n[nH]c(=O)c2ccccc12	H9c2 protect 81
C=CCn1c(CNc2ccc(C)cc2)nnc1SCC(=O)N/N=C/c1ccc(O)cc1O	H9c2 protect 68 (no result: HDAC3 inh)
O=C(NCc1ccccc1)c1ccc(CN(c2ccccn2)S(=O)(=O)c2ccccc2)cc1	none
Cc1ccc(-c2nc3ncccc3o2)cc1NC(=O)C(C)(C)C	Neddylation inh 41
O=c1cc(-c2ccc(O)c(O)c2)oc2c1ccc1ccccc12	none
Cc1ccc(C)c(NC(=O)C(Sc2nc3ccccc3c(=O)n2CC(C)C)c2ccccc2)c1 (stereo not drawn)	H9c2 protect 80
CCOC(=O)c1cc(C(=O)OCC)c2cc(Br)ccc2n1	none
CCN(C(=O)COC(=O)c1ccc(O)cc1O)c1c(N)n(Cc2ccccc2)c(=O)[nH]c1=O	none
COc1cc(/C=C(\C#N)c2nc3ccc(C)cc3[nH]2)cc([N+](=O)[O-])c1O	none (no result: HDAC3 inh, GRK2 inh)
CCC1CCC(C(=O)NC(CCSC)C(=O)NCCN(CC(C)C)CC(C)C)CC1 (stereo not drawn)	none
CCCOc1ccc(C(=O)NNC(=S)NC(=O)c2ccco2)cc1	Neddylation inh 59
COc1ccc(C(=O)NNC(=O)c2ccccn2)cc1	none
COc1cc(/C=C(\C#N)c2nc3ccc(C)cc3[nH]2)c([N+](=O)[O-])cc1OC	H9c2 protect 85
O=C(Cc1n[nH]c(=O)c2ccccc12)NCc1ccc(Cl)cc1	H9c2 protect 67 (no result: HDAC3 inh)
O=C1N=c2ccccc2=C1c1c(O)[nH]c2c(C(F)(F)F)cccc12	none
NC(=O)SCC(=O)Nc1cccc(Cl)c1	HDAC3 inh 39
Cc1ccc2occ(/C=N/NC(=O)c3ccc(O)cc3)c(=O)c2c1	HDAC3 inh 82
COc1cc(/C=N/NC(=O)c2ccc(CN3C(=O)c4cccc5cccc3c45)cc2)cc(OC)c1O	Neddylation inh 44
Oc1ccc2ccccc2c1N=Nc1ccccn1	none
COc1ccc(OC)c(C=NNC(=O)c2ccc(NS(=O)(=O)c3cccs3)cc2)c1	Neddylation inh 55
O=C(COc1ccc(Cl)cc1Cl)N1CCN(c2ccccn2)CC1	none
COc1cc([N+](=O)[O-])c2ncsc2c1	none
COc1ccccc1C=NNC(=O)c1ccncc1	none (no result: HDAC3 inh, GRK2 inh)
